Screens (PubChem BioAssay)
A selection: hits, their analogues and other compounds. The true share with any hit is near 3.3%.
ABHD5 PLIN5 PPI – ABHD5-PLIN5 protein interaction inhibition. Split G. princeps luciferase complementation, luminescence, 4 h. 360,000 tested, 0.78% active. inhibition, % at 4 µM. Q00G26+Q8WTS1;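 active = inhibition above the mean inhibition across every tested compound plus 3 SD, cut at about 22% in these data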;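 also: 0% = DMSO only wells and the 100% control is not disclosed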
rCAG RNA binder – binds r(CAG) RNA repeats | r(CAG) RNA repeat, TO-PRO-1 dye displacement fluorescence | inhibition, % at 3 µM | 370,000 tested, 1.3% active | AID 651821;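 active = inhibition above the plate cutoff, the mean of all test compounds on that plate plus 3 SD, cut at about 35% in these data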;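 also: 0% = DMSO alone and 100% = 100 µM mitoxantrone as full dye displacement; higher means more dye released from RNA so lower well fluorescence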
PRMT1 FP inh – PRMT1 (human) inhibition, primary screen | inhibition, % at 2.79 µM | Q99873 | AID 652257 | 370,000 tested, 1.3% active | recombinant PRMT1, activity-based probe fluorescence polarization;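 active = inhibition above about 21% made by adding two undisclosed values, limit read from the data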
Target sequence (Q99873 whole entry, looked up): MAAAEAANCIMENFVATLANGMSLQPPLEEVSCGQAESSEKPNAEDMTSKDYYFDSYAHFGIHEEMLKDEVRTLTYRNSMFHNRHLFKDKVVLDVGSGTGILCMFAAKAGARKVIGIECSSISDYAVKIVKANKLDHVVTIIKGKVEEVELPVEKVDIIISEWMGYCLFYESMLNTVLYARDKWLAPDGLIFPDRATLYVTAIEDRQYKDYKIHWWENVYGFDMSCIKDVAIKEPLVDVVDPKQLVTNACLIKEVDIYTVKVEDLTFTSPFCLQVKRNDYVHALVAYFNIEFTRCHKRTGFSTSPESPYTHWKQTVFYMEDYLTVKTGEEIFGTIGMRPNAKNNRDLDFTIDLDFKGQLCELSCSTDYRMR
TLR9-MyD88 inh – inhibitors of human TLR9-MyD88 binding. Q9NR96+Q99836. CHO BLA complementation TLR9-MyD88, CCF4 FRET ratio. inhibition, % at 4.98 µM. 340,000 tested, 0.21% active;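 active = inhibition above the mean over all tested compounds plus 3 SD, cut at about 21% in these data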;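 also: 0% = DMSO only wells and 100% = clavulanate BLA inhibitor control wells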
TLR4 MyD88 comp – inhibitors of human TLR4-MyD88 binding; O00206+Q99836; HeLa CL3-4 TLR4/MyD88 BLA complementation, FRET ratio; inhibition, % at 8.4 µM; 200,000 tested, 0.18% active; AID 861; in the data active = inhibition above about 25%;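 also: 0% = vehicle and 100% = reference inhibitor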
NOD2-RIPK2 inh – blocks binding of human NOD2 to RIPK2 | AID 624267 | inhibition, % at 4.98 µM | 360,000 tested, 0.38% active | O43353 | CHO BLA complementation NOD2-RIPK2, CCF4 ratio; in the data active = inhibition above about 21%;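 also: 0% = vehicle only and 100% = reference blocker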
rCAG binder conf – r(CAG) RNA repeat binding, confirmation. shares compounds with rCAG RNA binder. TO-PRO-1 dye displacement fluorescence. inhibition, % at 3 µM. 4,300 tested, 70% active. AID 652065;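 active = inhibition above a per-plate cutoff, the mean inhibition of sample wells plus 3 SD, cut at about 35% in these data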;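 also: loss of TO-PRO-1 fluorescence as compound displaces dye from 1x1 AA loop RNA; 0% = DMSO only wells and 100% = 100 µM mitoxantrone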
DNA CAG counter – disrupts DNA CAG TO-PRO-1 complex, flagging rCAG hits; shares compounds with rCAG RNA binder; d(CAG) DNA oligo TO-PRO-1 dye displacement, fluorescence; inhibition, % at 3 µM; 4,300 tested, 94% active;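 active = inhibition above its plate's cutoff, the mean test-well inhibition plus 3 SD, cut at about 4.8% in these data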;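 also: 0% = DNA dye mix with DMSO and 100% = 100 µM mitoxantrone; hits displace the dye from DNA and so lower well fluorescence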
dCAG dye DR – counter-screen for rCAG binders: inhibitors of DNA CAG TO-PRO-1 complex; IC50, µM; AID 686960; DNA CAG/GTC duplex TO-PRO-1 dye displacement fluorescence; 250 tested, 20% active; shares compounds with rCAG RNA binder; in the data active = IC50 below about 10 µM
The depositor's hits bear a star; i = inactive; / = no result given.

SMILES	ABHD5 PLIN5 PPI	rCAG RNA binder	PRMT1 FP inh	TLR9-MyD88 inh	TLR4 MyD88 comp	NOD2-RIPK2 inh	rCAG binder conf	DNA CAG counter	others
O=C1CCCC2=C1C(c1cn(-c3ccccc3)nc1-c1cccs1)c1c([nH]c(=O)[nH]c1=O)N2 (centres undefined)	-4	39*	-4	0	8	-9	27	15*
CCCc1nc2nc(C)c(NS(=O)(=O)c3ccc(C4CCCCC4)cc3)c(=O)n2[nH]1	-2	59*	-2	3	/	1	62*	16*
COc1ccc(/C=C/C(=O)NC(=S)NNC(=O)c2c(-c3ccccc3)noc2C)cc1	-2	12	0	0	-4	4	/	/
CCOc1ccc2c(c1)C(C)=CC(C)(C)N2	-8	3	13	7	/	-4	/	/
CCOc1ccc(CCN2C(=O)C(=O)N([C@@H](Cc3ccccc3)CN3CCC[C@H]3CN3C(=O)C(=O)NC[C@@H]3Cc3ccccc3)C[C@@H]2CC(C)C)cc1	15	6	0	/	/	-2	/	/
COc1ccc(/C=C2\CCC(C3CCCC3)C2=O)cc1 (centres undefined)	0	7	3	5	/	-11	/	/
Cc1ccc(F)c(NC(=O)/C(C#N)=C(\O)c2ccc(C(C)(C)C)cc2)c1	2	89*	5	1	-5	-12	90*	61*
CC1=NN(c2nc(-c3ccc(F)cc3)cs2)C(=O)C1	0	/	/	-11	7	-5	/	/
CCC(C)n1c(SCC(=O)NC2CCS(=O)(=O)C2)nc2ccccc2c1=O (centres undefined)	-9	-3	-1	4	/	-5	/	/
COc1cc(/C=C(\C#N)C(=O)NC2CCCCC2)ccc1OCc1ccc(C(=O)O)cc1	18	40*	1	1	-10	4	38*	9.2*
CSc1ncc(Cl)c(C(=O)C(C#N)c2nc3c(C)cc(C)cc3c(=O)[nH]2)n1 (centres undefined)	1	62*	1	0	-5	-4	81*	50*
Cc1csc(NC(=O)c2cc(-c3ccco3)nc3ccccc23)n1	6	44*	24*	-9	-18	-15	46*	20*
Cc1ccc(S(=O)(=O)N/N=C\c2cc3c(cc2Br)OCO3)cc1	-8	6	-1	-11	-2	2	/	/
O=c1c(O)cccc2cc(O)c(O)c(O)c12	8	51*	43*	-1	/	-3	78*	48*
OCCNc1nnc(-c2ccccc2)c(-c2ccccc2)n1	-6	-4	5	1	/	1	/	/
O=C(O)CN1C(=O)/C(=C2\SC(=S)N(C(Cc3ccccc3)C(=O)O)C2=O)c2ccccc21 (centres undefined)	-11	69*	15	-1	/	-4	47*	12*
N#CC(=C(O)CN1CCN(c2ccccc2F)CC1)c1nc(-c2ccccc2)cs1	-3	51*	2	-10	/	5	51*	18*
COc1ccc(/C=C/C(=O)Nc2ccc(S(=O)(=O)Nc3cc(C)nc(C)n3)cc2)cc1OC	5	20	-4	1	/	-7	/	/
CC(C)(C)OC(=O)C[C@H]1C/C=C\C[C@H](CC(=O)N(CCO)Cc2ccccc2)C(=O)N[C@@H](Cc2ccccc2)COC1=O	2	-7	-2	-13	/	2	/	/
Cc1ccc(NC(=O)CSc2ccc(Br)cc2)cc1S(=O)(=O)N1CCOCC1	-11	4	0	-9	/	-5	/	/
CCC(C)n1c(=S)[nH]c2c(sc3ccc([N+](=O)[O-])cc32)c1=O (centres undefined)	3	4	-2	-15	2	-17	/	/
CCOC(=O)c1ccccc1NC(=O)Cc1c(C(=O)O)n(C)c2ccccc12	-3	37*	0	12	/	6	25	4
COc1c(Cl)cnn(-c2ccc(C)cc2)c1=O	-1	-1	-1	-7	14	-2	/	/
CN(C)Cc1ccccc1-c1cccc2nccn12	14	3	3	/	/	-14	/	/
Nc1c(C=C2C=CC(=O)C=C2)c(=O)nc2snc(SCc3ccccc3)n12	-2	52*	-4	-3	/	4	50*	16*
SMILES	ABHD5 PLIN5 PPI	rCAG RNA binder	PRMT1 FP inh	TLR9-MyD88 inh	TLR4 MyD88 comp	NOD2-RIPK2 inh	rCAG binder conf	DNA CAG counter	others
CN(C)/C=C(/C#N)C(=O)c1cccc(Oc2ccc(C(C)(C)C)cc2)c1	1	50*	-1	-3	-2	-6	20	6.1*
COc1ccc(CN(C)S(=O)(=O)c2nnc(NC(=O)c3cccc(F)c3)s2)cc1	-7	41*	1	-8	/	-6	64*	25*
N#Cc1c(-c2ccccc2)cc(-c2ccc3c(c2)OCO3)[nH]c1=O	-1	6	-4	2	/	-4	/	/
C#CCOCCOCCOCCNc1nc(N2CCN(C(=O)[C@H]([C@@H](C)CC)n3cc([C@@H](N)CC(C)C)nn3)CC2)nc(N2CCN(C(=O)[C@H]([C@@H](C)CC)n3cc([C@@H](N)CC(C)C)nn3)CC2)n1	18	1	-2	2	-20	-1	/	/
CC(C)(C)c1ccc(-c2nnc(SCC(=O)Nc3ccc(S(=O)(=O)Nc4nccs4)cc3)n2-c2ccc(Cl)cc2)cc1	/	61*	3	/	/	/	62*	26*
Cc1ccc(-n2c(O)c(C=Nc3ccccc3-c3n[nH]c(=S)[nH]c3=O)c3ccccc3c2=O)c(C)c1	4	72*	0	0	-20	7	88*	57*
CCOc1cc(C(c2c(C)[nH][nH]c2=O)c2c(C)[nH][nH]c2=O)ccc1OCc1ccc([N+](=O)[O-])cc1	0	39*	5	-1	8	1	42*	14*
Cc1c(CCC(=O)O)c(=O)oc2cc3oc4c(c3cc12)CCCC4	-1	7	3	-6	/	-1	/	/
CCN(C(=O)CCS(=O)(=O)c1ccc2c(c1)oc(=O)n2C)c1ccc(OC)cc1	2	-1	-1	-8	/	-2	/	/
COc1ccc(-c2nnc(SCC(=O)NN=C/C=C\c3ccco3)n2-c2ccc(OC)cc2)cc1	/	11	8	/	/	/	/	/
CCN(CC)c1ccc(CNCc2cccs2)cc1	8	0	2	3	-7	-7	/	/
O=C(O)c1ccc2c(c1)C(=O)N(CCCCCCCN1C(=O)c3ccc(C(=O)O)cc3C1=O)C2=O	4	37*	0	-6	/	-6	23	4
Cc1ccc(C(=O)Nc2nc(C)c(C(=O)N(C)C)s2)o1	4	4	2	9	/	-7	/	/
O=[N+]([O-])c1ccc(COc2ccccc2CO)cc1	/	2	-9	/	/	/	/	/
